High-throughput results as filed in PubChem.
Giardia killer: kills Giardia lamblia; 340,000 tested, 0.15% active; AID 540267; activity change, % at 7.66 µM, hits read low; Giardia lamblia trophozoite viability; in the data active means activity change below about -80%; inconclusive means between about -30% and that limit;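 further: parasites exposed to compound for two days anaerobically before the ATP read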
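Giardia trophozoites, 100 cells per well, were exposed to compounds for 48 hrs at 37 deg C under anaerobic conditions; viability was then read as ATP content by bioluminescence after 15-30 min at room temperature.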
TDP1 cell CPT: growth inhibition of DT40 Tdp1-/-;hTDP1 cells with camptothecin (screen for TDP1 inhibitors); chicken DT40 Tdp1-/-;hTDP1 cells + 20 nM CPT, ATP luminescence, 48 h; Potency, µM (doses to about 46.2 µM), usual class: inhibitors; 420,000 tested, 12% active; AID 686979; further: nearly all actives have a fitted effect of over 55% in size
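Chicken DT40 Tdp1-/- cells stably complemented with human TDP1 were seeded at 400 cells/well in medium containing 20 nM camptothecin, exposed to pin-transferred compounds, and grown at 37 °C for at least 48 hr. Viability was read as ATP luminescence.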
TDP1 block: blocks human tyrosyl-DNA phosphodiesterase 1; Q9NUW8; recombinant TDP1, AlphaScreen DNA substrate cleavage; Potency, µM (doses to about 130 µM), usual class: inhibitors; 350,000 tested, 0.28% active; further: nearly all actives have a fitted effect of over 40% in size
Target sequence (Q9NUW8 whole entry, looked up): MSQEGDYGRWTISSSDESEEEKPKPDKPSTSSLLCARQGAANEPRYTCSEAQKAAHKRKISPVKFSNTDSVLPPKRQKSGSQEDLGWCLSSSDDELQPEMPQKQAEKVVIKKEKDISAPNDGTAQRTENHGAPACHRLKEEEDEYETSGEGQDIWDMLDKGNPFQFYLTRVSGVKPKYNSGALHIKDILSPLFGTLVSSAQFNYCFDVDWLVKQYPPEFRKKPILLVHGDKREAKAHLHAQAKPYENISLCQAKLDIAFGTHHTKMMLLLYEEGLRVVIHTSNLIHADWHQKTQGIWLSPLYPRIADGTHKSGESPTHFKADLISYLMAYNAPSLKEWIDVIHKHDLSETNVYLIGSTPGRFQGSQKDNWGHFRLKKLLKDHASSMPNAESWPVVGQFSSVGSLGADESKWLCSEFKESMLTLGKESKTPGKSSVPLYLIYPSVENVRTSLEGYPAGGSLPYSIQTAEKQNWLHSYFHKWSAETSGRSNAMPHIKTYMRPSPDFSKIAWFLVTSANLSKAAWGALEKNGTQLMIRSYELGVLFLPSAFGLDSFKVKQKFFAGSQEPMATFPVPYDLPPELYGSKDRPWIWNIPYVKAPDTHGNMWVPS
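E. coli-derived human Tdp1, 1 nM final. Cpd preinc 15 min RT; substrate 15 nM final, 5 min RT; AS bead mix 10 ug/ml final, 10 min RT. Signal loss = tyrosine-FITC cleavage. No-enzyme wells = max signal.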
IL1B secr inh: inflammasome signaling inhibition, IL-1 beta readout. THP-1 LPS/ATP IL-1B secretion, AlphaLISA, 16 h; hits give low values. activity change, % at 57.5 µM. 360,000 tested, 4.7% active; in the data active means activity change below about -50%; inconclusive means mostly about -30% to -49%
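THP-1 cells pretreated 1 hr with compounds (up to 57.5 uM final), then stimulated with LPS (250 ng/mL final) plus ATP (1.25 mM final); secreted IL-1B measured by AlphaLISA after 16 hr, decreased signal indicating inhibition.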
ELG1 repair inh: inhibitors of ELG1-dependent DNA repair in HEK293T cells; HEK293T ELG1-luciferase reporter, luminescence, 16 h; DNA damage induced by 5-fluorouridine; 330,000 tested, 2.3% active; AID 504467; Potency, µM (titrated, usually from 46.1 µM), hits mostly inhibitors; further: nearly all actives have a fitted effect of over 55% in size
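Step one: seed 2,000 cells per well. Step two: pin-transfer compound or DMSO alongside 5-fluorouridine. Step three: incubate 16 hr, 37 °C, 5% CO2. Step four: add ONE-Glo, wait 30 min, read luminescence.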
DT40 TDP1 no CPT: qHTS for Inhibitors of human tyrosyl-DNA phosphodiesterase 1 (TDP1): qHTS in cells in absence of CPT; DT40 Tdp1-/- hTDP1 cells, no CPT, ATP luminescence, 48 h; Potency, µM (doses to about 46.2 µM), actives largely listed as inhibitors; 420,000 tested, 15% active; AID 686978, 2013; further: nearly all actives have a fitted effect of over 55% in size
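Cells were dispensed at 400 per well, compounds added by pin tool, plates incubated ≥48 hr at 37 °C, then CellTiter-Glo added for 30 min at room temperature before luminescence reading. Line: DT40 Tdp1-/- complemented with hTDP1; camptothecin omitted.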
Large screens that a line does not name were inactive. Rows were chosen to be rich in hits. Some 19% of all compounds tested hit in one or more screens of this group. Unless noted, the call rests on the fitted dose curve; in most records, active means well fitted curve in the direction sought with a large enough effect; inconclusive means small, poorly fitted or top-dose-only effect, or another doubt; inactive means no such curve, though single readings can be large; an effect the other way counts as inactive or inconclusive.

COc1cc(CN2CCOc3ccc(C(O)c4cccnc4)cc3C2)cc(OC)c1 (stereo not given)	none (no result: Giardia killer, TDP1 block, IL1B secr inh, ELG1 repair inh)
COc1cccc(OC)c1OCCCCc1c(C)n[nH]c1C	TDP1 cell CPT 26µM, DT40 TDP1 no CPT inconclusive
CC1=NN(c2ccccc2)C(=O)C1C=Nc1ccccc1O (stereo not given)	TDP1 cell CPT inconclusive, ELG1 repair inh inconclusive, DT40 TDP1 no CPT 18.4µM
COc1ccc(C(=O)NCCSCc2ccc(C)cc2)cc1	DT40 TDP1 no CPT inconclusive
COc1ccc(S(=O)(=O)N2CCCCC2)cc1NC(=O)CNc1ccc(F)cc1C	TDP1 cell CPT inconclusive
CN(C)c1ccc(/C=C2\CCc3cc(N)ccc32)cc1	none (no result: Giardia killer, TDP1 block, IL1B secr inh, ELG1 repair inh)
O=C(CCNC(=O)Cn1ccc2ccccc2c1=O)NCc1ccccn1	none
COc1ccc2c(=O)cc(-c3ccccc3F)oc2c1	TDP1 cell CPT inconclusive, IL1B secr inh -61, ELG1 repair inh inconclusive, DT40 TDP1 no CPT 21µM
COC(=O)c1cccc(NC(=O)CCCOc2ccccc2)c1	none
C[C@@H]1CC=C[C@H]2[C@H]1C(=O)N(Cc1ccccc1)[C@H]2c1ccc(C(F)(F)F)cc1	TDP1 cell CPT inconclusive, DT40 TDP1 no CPT 20.6µM
CCn1cc(CN2CCCC(C(=O)c3ccc(-c4ccccc4)c(F)c3)C2)cn1 (stereo not given)	TDP1 cell CPT 18.4µM, IL1B secr inh -81.3, DT40 TDP1 no CPT 23.1µM (no result: TDP1 block)
CC(=O)Nc1cc(S(=O)(=O)Nc2ccccc2C)c(C)cc1C	none
O=C(NCCCO)/C(=C\c1cn(-c2ccccc2)nc1-c1cccnc1)NC(=O)c1ccccc1	ELG1 repair inh inconclusive
COc1cc(SC#N)ccc1N=Cc1c(C)[nH]n(-c2ccc(Cl)cc2)c1=O	TDP1 cell CPT 2.59µM, IL1B secr inh inconclusive, ELG1 repair inh inconclusive, DT40 TDP1 no CPT 3.66µM
c1ccc2c(c1)CC1(CCCC1)N=C2N1CCOCC1	none
CSc1nnc2[nH]c(=O)cc(C)n12	none (no result: Giardia killer, IL1B secr inh, ELG1 repair inh)
CC(=O)NCc1ccc(S(=O)(=O)N2CCCN(C)CC2)cc1	TDP1 cell CPT inconclusive, DT40 TDP1 no CPT 23.1µM (no result: TDP1 block)
CCCCC(=O)NC(c1cccc([N+](=O)[O-])c1)c1c(OC(C)=O)ccc2ccccc12 (stereo not given)	TDP1 cell CPT inconclusive, ELG1 repair inh inconclusive, DT40 TDP1 no CPT inconclusive
Cc1cccc(C)c1N(CC(O)Cn1c2ccccc2c2ccccc21)S(C)(=O)=O (stereo not given)	TDP1 cell CPT inconclusive, DT40 TDP1 no CPT inconclusive
O=C1CCCc2oc3ccc(NS(=O)(=O)c4cccc5cccnc45)cc3c21	TDP1 cell CPT inconclusive, TDP1 block 50.1µM, ELG1 repair inh inconclusive, DT40 TDP1 no CPT 23.1µM
COc1ccc(Cl)cc1NC(=O)CSc1nnc(C)n2c1cc1sccc12	none (no result: Giardia killer, IL1B secr inh, ELG1 repair inh)
CC(C)C(=O)NC(c1ccccc1Cl)c1c(O)ccc2ccccc12 (stereo not given)	TDP1 cell CPT inconclusive, IL1B secr inh inconclusive
OCCOCCn1c(C2CCCN2c2nc(-c3ccc(F)cc3)cs2)nc2cc(C(F)(F)F)ccc21 (stereo not given)	TDP1 cell CPT 16µM, DT40 TDP1 no CPT inconclusive (no result: TDP1 block, ELG1 repair inh)
COc1c(C)cc(C(=O)C2CCCN(C(=O)/C=C/c3ccccn3)C2)cc1C (stereo not given)	ELG1 repair inh inconclusive
CC(=O)Oc1cc2c(C(=O)NCCCN3CCOCC3)c(C)oc2c2ccccc12	TDP1 cell CPT 15µM, DT40 TDP1 no CPT 21µM
Cc1ccc(-c2nnc3ccc(SCC(=O)c4ccccc4)nn23)cc1	TDP1 cell CPT inconclusive, DT40 TDP1 no CPT 14.1µM (no result: IL1B secr inh, ELG1 repair inh)
O=C(c1cnn2c(C(F)F)cc(-c3ccccc3)nc12)N1CCc2ccccc2C1	TDP1 cell CPT inconclusive, ELG1 repair inh inconclusive, DT40 TDP1 no CPT inconclusive
CN(C)c1ccc(/C=C2\Cc3ccccc3C2=O)cc1	TDP1 cell CPT inconclusive, DT40 TDP1 no CPT 3.5µM (no result: Giardia killer, TDP1 block, IL1B secr inh, ELG1 repair inh)
